Results filed as inconclusive are left out. Activity calls are given as the source filed them. Unless noted, calls come from the whole dose curve; as a rule, active = well fitted curve in the direction sought with a large enough effect in the repeat runs; inconclusive = weak or mixed curves; inactive = no such curve, though single readings can be large; an effect the other way counts as inactive or inconclusive.
What was measured:
[1] = qHTS assay to identify small molecule agonists of the vitamin D receptor (VDR) signaling pathway - cell viability counter screen (AID 743224); note: series mostly up to about 63 µM; nearly all actives have a fitted effect of over 50% in size
Method in brief: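 VDR-bla cell line, quantitative HTS format; 16 h compound incubation (37C, 5% CO2); ATP-based CellTiter-Glo luminescence measured in the reporter assay wells.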

[2] = qHTS assay to identify small molecule antagonists of the vitamin D receptor (VDR) signaling pathway - cell viability counter screen (AID 743225); note: nearly all actives have a fitted effect of over 50% in size
Method in brief: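 VDR-bla HEK 293T cells, 4 h pre-incubation at 37C, then compound plus 1-alpha,25-dihydroxyvitamin D3 (3 nM final) for 16 h. After the beta-lactamase FRET read, CellTiter-Glo was added to the same wells; luminescence after 30 min at room temperature.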

[3] = qHTS assay to identify small molecule agonists of the NFkB signaling pathway (AID 1159509; active = well fitted curve in the direction sought with a large enough effect in the signal ratio in the repeat runs, not every such curve was filed as active; the % refers to the signal ratio; note: series mostly up to about 61 µM)
Method in brief: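 NFkB-bla ME-180 cells carry a beta-lactamase reporter under an NF-kB response element. They were plated overnight, then exposed to compounds for 5 h at 37 C. Read-out is LiveBLAzer FRET after 1.5 hr at room temperature (405 nm excitation; 460/530 nm emission).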

[4] = qHTS assay to identify small molecule agonists of the NFkB signaling pathway - cell viability counter screen (AID 1159515; calls by dose curve; note: series mostly up to about 61 µM; nearly all actives have a fitted effect of over 55% in size)
Method in brief: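 Viability in NFkB-bla ME-180 cells was measured by CellTiter-Glo luminescence, 30 min room temperature, in wells already treated 5 hr with compounds and read for reporter FRET.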

[5] = qHTS assay to identify small molecule agonists of the endoplasmic reticulum stress response signaling pathway (AID 1159516; active = well fitted activation curve with a large enough effect in the signal ratio in the repeat runs, not every such curve was filed as active; the % refers to the signal ratio)
Method in brief: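 ER stress element reporter (bla) in HeLa. 1,500 cells/well, overnight attachment; 5 hr compound; 2 hr RT substrate; dual-emission fluorescence.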

[6] = qHTS assay to identify small molecule agonists of the endoplasmic reticulum stress response signaling pathway - cell viability counter screen (AID 1159517; calls by dose curve;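 note: HeLa cells carrying an ER stress response element beta-lactamase reporter; series mostly up to about 61 µM; nearly all actives have a fitted effect of over 50% in size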)
Method in brief: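 CellTiter-Glo was added to wells already read for beta-lactamase FRET, and luminescence was recorded 30 min later. Cells: ESRE-bla HeLa, 1,500 per well, compound exposure 5 hr at 37 C.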

[7] = qHTS assay to identify small molecule antagonists of the retinoid-related orphan receptor gamma (ROR-gamma) signaling pathway - cell viability counter screen (AID 1159520); note: nearly all actives have a fitted effect of over 50% in size
Method in brief: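 Tet-on ROR gamma CHO cells (1,000/well) were plated 4 hr, given compounds in DMSO for 2 hr at 37 C, then induced with 1 uM final doxycycline for 16 hr. Viability was read as ATP by CellTiter-Glo luminescence after 30 min.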

[8] = molecular target: Nuclear receptor ROR-gamma (Homo sapiens) (UniProt P51449); assay: qHTS assay to identify small molecule antagonists of the retinoid-related orphan receptor gamma (ROR-gamma) signaling pathway (AID 1159521)
Method in brief: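 Tet-on RORγ CHO cells carrying a ROR response element–luciferase reporter were pretreated with compounds for 2 h, then induced with 1 uM (final) doxycycline hyclate for 16 h at 37 C. Antagonism was read as decreased ONE-Glo luminescence.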

[9] = qHTS assay to identify small molecule agonists of the AP-1 signaling pathway - cell viability counter screen (AID 1159525; calls by dose curve; note: nearly all actives have a fitted effect of over 55% in size)
Method in brief: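 ME-180 AP-1-bla, 2500 cells/well, Opti-MEM + 0.5% dialyzed FBS; overnight 37 °C; cpd 15-pt titration, 5 h 37 °C; CellTiter-Glo 30 min RT; luminescence read; normalised to TOAB and DMSO controls.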

[10] = qHTS assay to identify small molecule agonists of the AP-1 signaling pathway (AID 1159526; calls by dose curve)
[11] = molecular target: Retinoic acid receptor RXR-alpha (Homo sapiens) (UniProt P19793); assay: qHTS assay to identify small molecule agonists of the RXR signaling pathway (AID 1159527; calls by dose curve; note: nearly all actives have a fitted effect of over 35% in size)
Method in brief: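 GeneBLAzer RXR-alpha-UAS-bla HEK 293T cells in medium with 2% charcoal-stripped FBS, pre-incubated 5 hr at 37 C, then exposed to compounds 16 hr. Beta-lactamase reporter read by FRET substrate, 2 hr room temperature, 460/530 nm emission.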

[12] = qHTS assay to identify small molecule agonists of the RXR signaling pathway - cell viability counter screen (AID 1159529)
Method in brief: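 RXR-alpha-UAS-bla HEK 293T cells in medium with 2% charcoal-stripped FBS were preincubated 5 hr, then exposed to compounds for 16 hr at 37 C. Viability was read as CellTiter-Glo luminescence after 30 min at room temperature.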

[13] = qHTS assay to identify small molecule antagonists of the retinoid acid receptor (RAR) signaling pathway - cell viability counter screen (AID 1159551); note: nearly all actives have a fitted effect of over 35% in size
Method in brief: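 Following overnight attachment, C3RL4 reporter cells received DMSO-dissolved compounds and then retinol (1 uM final). Six hours later at 37 C, ATP content was measured by CellTiter-Glo luminescence.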

[14] = qHTS assay to identify small molecule antagonists of the retinoic acid receptor (RAR) signaling pathway (AID 1159552; note: nearly all actives have a fitted effect of over 50% in size)
Method in brief: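 RARE-luc C3RL4 cells; cpds + 1 uM (final) retinol, 6 hr, 37 C/5% CO2; luciferase reagent, 30 min RT, luminescence readout. Inhibitors of retinol-driven signal scored.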

[15] = qHTS assay to identify small molecule agonists of the retinoic acid receptor (RAR) signaling pathway (AID 1159553)
Method in brief: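 Cell line C3RL4, RARE luciferase reporter. Treatment: compounds in DMSO, 6 hr, 37 C, 5% CO2, after overnight plating. Detection: luminescence, 30 min RT after reagent.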

[16] = qHTS assay to identify small molecule antagonists of the estrogen related receptor (ERR) signaling pathway - cell viability counter screen (AID 1224818);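 note: series mostly up to about 46 µM; viability measured after 17.5 h of compound exposure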
Method in brief: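 Here, ERR cells are plated at 2,000 cells per well, allowed 6 h to attach, and treated with compounds in DMSO for 17.5 h at 37 C. CellTiter-Fluor is then added and fluorescence read after 30 min.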

[17] = qHTS assay to identify small molecule antagonists of the estrogen related receptor signaling pathway with the pleiotropic PPARgamma coactivator (PGC) cell viability counter screen (AID 1224822;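 note: series mostly up to about 46 µM; viability read after 17.5 h compound exposure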)
Method in brief: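 qHTS format, DMSO compound stocks pin-transferred onto PGC/ERR cells 6 h after plating; 17.5 h exposure at 37 C, then CellTiter-Fluor fluorescence.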

[18] = qHTS assay to identify small molecule antagonists of the estrogen related receptor (ERR) signaling pathway (AID 1224819)
Method in brief: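 LOPAC library screened for antagonism as reduced One-Glo luminescence in ERR reporter cells (2,000/well). Compounds were added after 6 h pre-incubation and left 18 h at 37C; reading followed a 30 min room-temperature reagent step.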

[19] = qHTS assay to identify small molecule agonists of the estrogen related receptor (ERR) signaling pathway (AID 1224820)
Method in brief: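 ERR reporter cell line (from NTP), 2,000 cells/well, incubated 6 h before compound addition, then 18 h at 37 C. Luminescence measured 30 min after One-Glo reagent at room temperature.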

[20] = tested on: estrogen-related receptor alpha (ERRalpha) with PGC-1alpha coactivator, human; assay: qHTS assay to identify small molecule antagonists of the estrogen related receptor signaling pathway with the pleiotropic PPARgamma coactivator (PGC) (AID 1224821; calls by dose curve)
Method in brief: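 PGC/ERR reporter cell line, plated 6 h before compound addition, then exposed 18 h at 37 °C. Luciferase activity read by luminescence 30 min after One-Glo addition; decrease indicates antagonism.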

Measured: Potency

Sequence of Retinoic acid receptor RXR-alpha (Homo sapiens) (P19793 whole entry, looked up): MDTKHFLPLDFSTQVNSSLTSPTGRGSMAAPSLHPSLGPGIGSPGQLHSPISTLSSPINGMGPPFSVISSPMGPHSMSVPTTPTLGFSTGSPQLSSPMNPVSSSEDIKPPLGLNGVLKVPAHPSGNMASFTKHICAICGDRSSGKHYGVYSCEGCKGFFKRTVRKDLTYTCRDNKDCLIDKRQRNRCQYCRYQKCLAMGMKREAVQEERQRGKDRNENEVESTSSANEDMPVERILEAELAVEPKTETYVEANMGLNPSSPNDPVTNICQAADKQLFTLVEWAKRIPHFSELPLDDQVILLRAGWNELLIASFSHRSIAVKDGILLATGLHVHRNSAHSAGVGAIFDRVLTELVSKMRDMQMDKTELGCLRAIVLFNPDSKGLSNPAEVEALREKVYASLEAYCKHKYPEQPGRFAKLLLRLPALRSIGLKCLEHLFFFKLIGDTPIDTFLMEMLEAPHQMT

COc1ccccc1OCC(O)CN1CCN(CC(=O)Nc2c(C)cccc2C)CC1 (configuration not stated)
not listed: [18] | [19] | [20]
inactive: all other assays above

CCO/C([O-])=N/c1c[n+](N2CCOCC2)no1
inactive: all assays above

OCCOc1ccc(OCCO)cc1
not listed: [1] | [2] | [16] | [17] | [18] | [19] | [20]
inactive: all other assays above

CCn1nc(C(=O)O)c(=O)c2cc3c(cc21)OCO3
inactive: all assays above

N=c1nc(N2CCCCC2)cc(N)n1O
not listed: [18] | [19] | [20]
inactive: all other assays above

c1cnc(N2CCN(Cc3ccc4c(c3)OCO4)CC2)nc1
not listed: [2] | [18] | [19] | [20]
inactive: all other assays above

CCN(Cc1ccncc1)C(=O)C(CO)c1ccccc1 (configuration not stated)
not listed: [1] | [18] | [19] | [20]
inactive: all other assays above

CCCCOCCOCCOCc1cc2c(cc1CCC)OCO2
not listed: [18] | [19] | [20]
inactive: all other assays above

O=C1CC2CC1C1CCCC21 (configuration not stated)
not listed: [2] | [16] | [17] | [18] | [19] | [20]
inactive: all other assays above

Oc1ccc(C2CNCCc3c2cc(O)c(O)c3Cl)cc1 (configuration not stated)
not listed: [1] | [18] | [19] | [20]
inactive: all other assays above

Nc1nc2c(ncn2COC(CO)CO)c(=O)[nH]1
not listed: [18] | [19] | [20]
inactive: all other assays above

CCCCNC(=O)NCCCC
not listed: [2] | [16] | [17] | [18] | [19] | [20]
inactive: all other assays above

NCCc1cnc[nH]1
not listed: [18] | [19] | [20]
inactive: all other assays above

CCN1CCC[C@H]1CNC(=O)c1c(O)c(Cl)cc(Cl)c1OC
not listed: [18] | [19] | [20]
inactive: all other assays above

NC(=O)c1cn(Cc2c(F)cccc2F)nn1
not listed: [18] | [19] | [20]
inactive: all other assays above

CCOC(=O)Nc1ccc(NCc2ccc(F)cc2)nc1N
not listed: [18]
inactive: all other assays above

Nc1c2c(nc3ccccc13)CCCC2O (configuration not stated)
inactive: all assays above

CC(C)NCC(O)c1ccc(NS(C)(=O)=O)cc1 (configuration not stated)
not listed: [1] | [18] | [19] | [20]
inactive: all other assays above

CCCN(CCC)CCc1cccc2c1CC(=O)N2
not listed: [18] | [19] | [20]
inactive: all other assays above

COc1ccc(CCN(C)CCCC(C#N)(c2cc(OC)c(OC)c(OC)c2)C(C)C)cc1OC (configuration not stated)
not listed: [18] | [19] | [20]
inactive: all other assays above

CC(C)c1cc2c(cc1S(=O)(=O)O)[C@@]1(C)CCC[C@@](C)(C(=O)O)[C@@H]1CC2
not listed: [2] | [16] | [17] | [18] | [19] | [20]
inactive: all other assays above

COc1c(N2C[C@@H]3CCCN[C@@H]3C2)c(F)cc2c(=O)c(C(=O)O)cn(C3CC3)c12
not listed: [1] | [2] | [16] | [17] | [18] | [19] | [20]
inactive: all other assays above

CCN(CC)CCNC(=O)c1cc(S(C)(=O)=O)ccc1OC
not listed: [18] | [19] | [20]
inactive: all other assays above

Cc1nc2c([nH]1)c(=O)n(C)c(=O)n2Cc1ccco1
not listed: [1] | [18] | [19] | [20]
inactive: all other assays above

O=C(c1ccccc1)C1CCCCC1
not listed: [1] | [2] | [16] | [17] | [18] | [19] | [20]
inactive: all other assays above

CN1CCC(=C2c3ccccc3CC(=O)c3sccc32)CC1
not listed: [18] | [19] | [20]
inactive: all other assays above

CCn1ccnc1CC1COc2ccccc2O1 (configuration not stated)
inactive: all assays above

O=C1CCCN1C1CCCCC1
not listed: [2] | [16] | [17] | [18] | [19] | [20]
inactive: all other assays above

Nc1ccccc1S(=O)(=O)O
not listed: [2] | [16] | [17] | [18] | [19] | [20]
inactive: all other assays above

CCCCCCCCS(=O)(=O)Cl
not listed: [2] | [16] | [17] | [18] | [19] | [20]
inactive: all other assays above

O=C1NC(=O)[C@@]2(CCOc3ccc(F)cc32)N1
not listed: [18] | [19] | [20]
inactive: all other assays above

CC(=O)OCC(CCn1cnc2cnc(N)nc21)COC(C)=O
not listed: [17] | [18] | [19] | [20]
inactive: all other assays above

Cc1cc(O)cc2c1O[C@](C)(CCC[C@H](C)CCC[C@H](C)CCCC(C)C)CC2
not listed: [1] | [2] | [16] | [17] | [18] | [19] | [20]
inactive: all other assays above

CCN1CCC[C@H]1CNC(=O)c1cc(S(N)(=O)=O)ccc1OC
not listed: [18] | [19] | [20]
inactive: all other assays above

COC(=O)c1cc(C(=O)OC)cc(S(=O)(=O)O)c1
not listed: [16] | [17] | [18] | [19] | [20]
inactive: all other assays above

Reference: PubChem BioAssay (Tox21)
